Results as given in PubChem BioAssay (NCI).
Compounds without any hit were thinned out: in the full panel of roughly 83,000, 20% have a hit.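 Negative percent growth values reflect cell death: -40 means 40% of the cells present at the start died, and -100 means all died.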 Unmarked numbers belong to inactive results. Calls of active or inactive are those of the source. How the source made its calls: active means growth percent below 10; inactive means the rest.

Tests used:
Assay in all cases: NCI-60 one-dose screen, 48 h (100 = growth as untreated, 0 = no growth, -100 = all killed)
Conditions in all cases: 10 µM unless noted
DU-145 prostate = test system: DU-145 prostate
K-562 leukemia = test system: K-562 leukemia
MALME-3M melanoma = test system: MALME-3M melanoma
MDA-MB-231 breast = test system: MDA-MB-231 breast
RXF 393 renal = test system: RXF 393 renal
SF-268 CNS = test system: SF-268 CNS
SF-295 CNS = test system: SF-295 CNS
SF-539 CNS = test system: SF-539 CNS
UACC-257 melanoma = test system: UACC-257 melanoma
M14 melanoma = test system: M14 melanoma
HCT-15 colon = test system: HCT-15 colon
HT29 colon = test system: HT29 colon
SNB-19 CNS = test system: SNB-19 CNS
U251 CNS = test system: U251 CNS
PC-3 prostate = test system: PC-3 prostate
SK-MEL-5 melanoma = test system: SK-MEL-5 melanoma
UACC-62 melanoma = test system: UACC-62 melanoma
SK-MEL-28 melanoma = test system: SK-MEL-28 melanoma
LOX IMVI melanoma = test system: LOX IMVI melanoma

Compound | growth (DU-145 prostate) [%] | growth (K-562 leukemia) | growth (MALME-3M melanoma) [%] | growth (MDA-MB-231 breast) [%] | growth (RXF 393 renal) | growth (SF-268 CNS) | growth (SF-295 CNS) [%] | growth (SF-539 CNS) | growth (UACC-257 melanoma) [%] | growth (M14 melanoma) [%] | growth (HCT-15 colon) [%] | growth (HT29 colon) [%] | growth (SNB-19 CNS) [%] | growth (U251 CNS) [%] | growth (PC-3 prostate) [%] | growth (SK-MEL-5 melanoma) [%] | growth (UACC-62 melanoma) [%] | growth (SK-MEL-28 melanoma) [%] | growth (LOX IMVI melanoma)
N=C(N)c1ccc(-c2ccc(-c3ccc(-c4cccs4)s3)s2)cc1 | 90.4 | 58% | 85 | 81.1 | 80.7% | 93.5% | 101 | 88.5% | 99.3 | 100 | 101 | 95 | 97.5 | 91.2 | 89 | 91.4 | 93.3 | 102 | 
CC(C)(C)n1cc(-c2ccnc(NCCNS(=O)(=O)c3ccc(C(F)(F)F)cc3)c2)c(-c2cccc(O)c2)n1 | 75.7 | 7.42% (active) | 42.3 | 46 | 37% | 56.6% | 44.3 | 54% | 47.2 | 44.7 | 11.7 | 12.4 | 70.5 | 36.8 | 25.4 | 20.9 | 64.1 | 51.3 | 25.8%
CC(C)(C)c1[nH]nc2c1C(c1cc3ccccc3[nH]c1=O)Nc1cc(C(=O)Nc3ccc(Cl)cc3)ccc1N2 (stereo not drawn) | 83.8 | 39.2% | 80.6 | 85.6 | 43.9% | 62.2% | 38.5 | 85.8% | 83.9 | 53.5 | 98.8 | 91.3 | 90.5 | 60.5 | 61.4 | 70.2 | 73.1 | 81.7 | 
N/C(=N\S(=O)(=O)c1ccccc1)Nc1nc2ccccc2s1 | 111 | 84.9% | 105 | 92.3 | 99.4% | 92.2% | 92.7 | 91.2% | 92.6 | 101 | 104 | 92.1 | 99 | 96.7 | 83.9 | 90.5 | 76.6 | 109 | 97.5%
Cc1ccc2nc(-c3cc4c([nH]c5ccccc54)c(-c4ccc(F)c(F)c4)n3)[nH]c2c1 | 80.8 | 65.9% | 120 | 60.8 | 88.5% | 95.4% | 88.7 | 89.5% | 104 | 83.5 | 32.7 | 18.7 | 112 | 64 | 72.6 | 61.1 | 90.4 | 101 | 11.7%
NC1=NC(SCc2ccccc2CCl)c2ncn(Cc3ccccc3CCl)c2N1 (stereo not drawn) | 64 | 21.9% | 19.4 | 47.5 | -4.55% (active) | 54.9% | 101 | 69.4% | 42.5 | 40 | 76.5 | 14.4 | 74.7 | 36.8 | 78.6 | 48.4 | 34.2 | 65.2 | -80.2% (active)
COc1ccc(-c2ccc(-c3ccc(C(=N)N)cn3)s2)cc1OC | 97.5 | 41.8% | 94.9 | 89 | 121% | 101% | 99.1 | 83.4% | 114 | 97.4 | 99.8 | 65.5 | 94.7 | 88.3 | 93.5 | 88.7 | 98.1 | 98 | 
N#Cc1c(-c2ccccc2)nc(SCC(=O)N2CCN(c3ccccc3)CC2)[nH]c1=O | 120 | 112% | 94.9 | 115 | 104% | 111% | 102 | 99.2% | 89.2 | 96.7 | 107 | 117 | 99.9 | 95.7 | 95.6 | 103 | 106 | 116 | 97%
Cc1ccc(C(=O)C2=Cc3cc4ccccc4n3Cc3cnnn32)cc1 | 113 | 75.1% | 116 | 95.5 | 95.3% | 101% | 114 | 111% | 98.8 | 115 | 107 | 106 | 93 | 100 | 87.7 | 93.5 | 85.1 | 102 | 110%
N/C(=N\C(N)=N\c1nc2ccccc2s1)c1ccncc1 | 91.1 | 13.1% | 81.5 | 55.7 | 65.7% | 7.14% (active) | 74.1 | 68.2% | 95.3 | 49.5 | 35.3 | 27.7 | 69.5 | 71 | 73.9 | 59 | 44.6 | 66.9 | 55.8%
CN(C)CCOC(=O)Nc1ccccc1Cl | 123 | 111% | 94.8 | 107 | 120% | 112% | 114 | 110% | 121 | 100 | 103 | 110 | 104 | 108 | 93.5 |  | 110 | 115 | 101%
CCN(CC)c1ccc(/C=C2\Oc3ccc(O)c(I)c3C2=O)cc1 | 87 | 12.5% | 63.4 | 65.8 | 63% | 71.4% | 68.9 | 58.3% | 80.6 | 28.7 | 37 | 72.4 | 49.7 | 49.1 | 52.8 |  | 49.8 | 74.3 | 34.2%
CN1C(=O)N(C)C2C1NN=c1s/c(=C\c3cccnc3)c(=O)n12 (stereo not drawn) | 95.5 | 27.7% | 71.4 | 69.1 | 92.4% | 84.8% | 81.7 | 91% | 85.2 | 61.1 | 42.2 | 49.1 | 81.4 | 90.2 | 65.9 |  | 68.6 | 81.5 | 80.1%
OB(O)c1cccc(-c2nc3ccc4[nH]ncc4c3c3c2CCCC3)c1F | 49.5 | 66.2% | 120 | 40.9 | -20.1% (active) | 53% | 69.3 | 8.65% (active) | 115 | 79.7 | 35.2 | 45.2 | 58.3 | 50.6 |  | 79.5 | 27.4 | 92.5 | 26.3%
NC(=S)N/N=C(/CCN1CCCC1)CC(C1=C(O)C2=CCCCC2OC1=O)c1ccccc1 (stereo not drawn) | 87.3 | 38.8% | 73 | 70.4 | 106% | 89.6% | 98.5 | 95.4% | 73.1 | 79 | 75.6 | 36.2 | 109 | 88 | 85.6 |  | 97.4 | 99.6 | 56%
COc1ccc(Nc2[nH]n3c(=O)cc(-c4ccccc4)nc3c2C(=O)Nc2ccc(C)cc2)c(OC)c1 | 118 | 68.4% | 91.6 | 86.2 | 92.1% | 96.2% | 95.7 | 81% | 85.4 | 95.6 | 89.6 | 112 | 56.3 | 60.3 | 76.9 |  | 64 | 95 | 87%
CC(C)(C)Nc1c(-c2cccs2)nc2ncccn12 | 105 | 86.5% | 99.9 | 108 | 98.9% | 97.5% | 99.5 | 97.5% | 90.5 | 106 | 102 | 103 | 95.9 | 104 | 95 |  | 95.8 | 113 | 98.5%
